Screening results from PubChem BioAssay.
DRD3 antagonist: antagonists of human D3 dopamine receptor | 360,000 compounds, 2.5% hits | D3R cells, DiscoveRx beta-arrestin luminescence, antagonist mode; stronger effect = lower value | P35462 | AID 652054 | max response, negative = inhibition, %; in the data active = max response below about -50%; inconclusive = no clear call, values can overlap the other calls; note: % is set by controls: 0 for no effect and ±100 for the full control effect
Target sequence (P35462 whole entry, looked up): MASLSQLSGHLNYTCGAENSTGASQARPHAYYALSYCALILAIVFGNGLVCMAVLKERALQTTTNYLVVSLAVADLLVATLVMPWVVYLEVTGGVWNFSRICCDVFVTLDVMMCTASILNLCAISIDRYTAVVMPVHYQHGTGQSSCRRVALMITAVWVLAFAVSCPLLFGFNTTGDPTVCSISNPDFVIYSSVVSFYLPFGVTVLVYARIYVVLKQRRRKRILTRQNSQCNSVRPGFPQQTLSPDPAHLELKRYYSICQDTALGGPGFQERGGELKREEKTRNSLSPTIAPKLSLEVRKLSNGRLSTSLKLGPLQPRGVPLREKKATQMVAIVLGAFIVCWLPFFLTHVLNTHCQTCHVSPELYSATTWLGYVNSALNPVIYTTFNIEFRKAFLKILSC
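Cells expressing the human receptor were seeded at 1500 cells/well, incubated overnight at 37 degrees C in 5% CO2, then exposed to library compounds with dopamine controls for 90 minutes at 37 degrees C before luminescent detection.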
HepG2 viability: HepG2 cytotoxicity, counter-screen for TGF-b inhibitors. Potency, µM (top dose mostly 46.1 µM), without a hit: top-dose activity change, negative = cytotoxicity, hits mostly cytotoxic. HepG2 CAGA-GFP viability, ATP luminescence, 18 h. 410,000 compounds, 0.76% hits. AID 588856; note: potency is the fitted concentration of half-maximal effect
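HepG2 CAGA-GFP cells (1000/well, DMEM with 1% FBS) received compound, then TGF-beta at 500 pg/mL final, and were incubated 18 hours at 37 degrees C. Viability was read by CellTiter-Glo luminescence. Media-only wells were set as complete cell-killing and DMSO as no toxicity.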
TGFb inhibitor: inhibitors of TGF-b signaling | Potency, µM (highest dose often 46.1 µM), without a hit: at the highest dose activity, negative = inhibition, usual class: inhibitors | 410,000 compounds, 1.2% hits | HepG2 CAGA-GFP TGF-b/SMAD3 reporter, GFP fluorescence, 18 h; TGF-beta stimulated, 500 pg/mL final; note: potency is the fitted concentration of half-maximal effect; % is set by controls: 0 for no effect and ±100 for the full control effect; nearly all actives have a fitted effect of over 65% in size
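HEPG2 CAGA-GFP reporter cells (1000/well, DMEM with 1% FBS) received compounds, then recombinant TGF-beta at 500 pg/mL final for 18 hours at 37 degrees C. Per-cell GFP summed per well was normalised to unstimulated and stimulated DMSO controls before curve fitting.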
ATXN2 expr inh: ATXN2 expression inhibition | 360,000 compounds, 0.72% hits | Potency, µM (series often up to 57 µM), inactives show at the highest dose activity change, negative = inhibition, usual class: inhibitors | HEK-293 ATXN2-luciferase reporter, luminescence, 24 h; note: potency is the fitted concentration of half-maximal effect; % is set by controls: 0 for no effect and ±100 for the full control effect; nearly all actives have a fitted effect of over 55% in size
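ATXN2-luciferase reporter cells (luciferase flanked by upstream and downstream ATXN2 gene portions) were treated 24 h at 37 °C with compounds at up to 57 uM. SteadyGlo luminescence gave expression; GF-AFC fluorescence gave viability.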
D3 ag: activates the human D3 dopamine receptor. D3R DiscoveRx beta-arrestin cells, luminescence, 90 min. P35462. max activation, %. 410,000 compounds, 0.58% hits; in the data active = max activation above about 30%; note: 0% is about no effect
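Agonist mode: compounds and dopamine controls were applied to plated cells for 90 min at 37 degrees C after an overnight attachment at 1500 cells/well. Luminescent read-out followed 30 - 60 minutes at room temperature with DiscoveRx detection reagent.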
S2 tox: reduces viability in counter-screen for ATXN expression inhibitors; S2 cells (HEK-293 line with an ATXN2-luciferase reporter) viability, CellTiter-Fluor protease fluorescence, 24 h; Potency, µM (series often up to 56.7 µM), actives largely listed as cytotoxic; 400,000 compounds, 0.49% hits; note: potency is the fitted concentration of half-maximal effect; nearly all actives have a fitted effect of over 40% in size
* = called active by the depositor; i = inactive; ? = inconclusive; / = no result shown; ! = a repeat was not active; [ ] = another dose, or the depositor's remark. Hits are enriched below; roughly 4.7% of the tested compounds scored in any of these assays. Unless noted, calls come from the whole dose curve; as a rule, active = well fitted curve in the direction sought with a large enough effect; inconclusive = small, poorly fitted or top-dose-only effect, or another doubt; inactive = no such curve, though single readings can be large; an effect the other way counts as inactive or inconclusive.

SMILES | DRD3 antagonist | HepG2 viability | TGFb inhibitor | ATXN2 expr inh | D3 ag | S2 tox
CCCC(=O)Oc1ccc2[nH]c(C(=O)c3cc4ccccc4[nH]3)cc2c1 | / | -25% | -24% | / | / | /
CCCCC(=O)O[C@]1(C(=O)CO)[C@@H](C)C[C@H]2[C@@H]3CCC4=CC(=O)C=C[C@]4(C)[C@@]3(F)[C@@H](O)C[C@@]21C | / | / | / | 3% | / | i
CN(C)c1ccc(NC(=S)Nc2ccc3c(c2)c(=O)n(C)n3-c2ccc(C(C)(C)C)cc2)cc1 | -54* | -16% | ? | 0% | -17 | ?
O=C(CSc1nc(-c2ccccc2)cn1-c1ccccc1F)Nc1ccc(F)cc1 | / | -21% | 14µM* | -38% | -6 | ?
CCN(CCCNC(=O)c1cc2cc3ccc(C)cc3nc2s1)c1ccccc1 | / | -28% | 6.3µM* | 17% | -20 | i
Cc1ccc(-c2nn3c(C)nnc3s2)cc1NC(=O)c1ccc(-c2ccc(Cl)cc2Cl)o1 | 34 | -55% | ? | 8.9µM* | 24 | /
COc1cc(/C=N\n2nnnc2N)ccc1OCc1ccc(F)cc1 | -54* | -1% | 17% | 12% | -9 | i
O=C(Nc1ccc(O)c2c(=O)cc(-c3ccccc3Cl)oc12)c1cc(Cl)cc(Cl)c1 | / | 3% | -2% | / | / | /
COC(=O)c1cc2c(n1S(=O)(=O)c1ccc(C)cc1)C(=O)C(=O)c1[nH]cc(C(=O)OCc3ccccc3)c1-2 | -13 | 0.71µM* | ? | 3µM* | -15 | 4.7µM*
COc1ccc(Cl)cc1/C=C/c1ccc2cccc(O)c2n1 | -84* | -9% | -13% | 3% | -22 | i
Cc1ccc(N(C(=O)Cc2cccs2)C(C(=O)NC2CCCCC2)c2ccccn2)cc1C (stereo unspecified) | 6 | -53% | ? | -17% | -5 | 28µM*
O=C(NCCCN1CCCC1)C1CCN(C(=O)c2cc3sccc3n2Cc2ccc(F)cc2)CC1 | -52* | -25% | -2% | 12% | -3 | i
O=C(OCC1(COC(=O)c2cccnc2)CCCC(COC(=O)c2cccnc2)(COC(=O)c2cccnc2)C1O)c1cccnc1 | / | / | / | -1% | 8 | i
CC(=O)N1CCc2c(sc3c2c(=O)n(-c2ccccc2Cl)c(=O)n3Cc2cccc(C)c2)C1 | / | -52% | ? | ? | 8 | /
Clc1ccc(CN2CCc3c([nH]c4ccccc34)C2)cc1Cl | 14 | -116% | 18µM* | / | 2 | ?
O=[N+]([O-])c1ccc(O)c(/C=N/n2cnnc2)c1 | -83* | -8% | 3% | 6% | -11 | ?
CCCn1c(SCC(=O)Nc2ccccc2-c2ccccc2)nnc1-c1ccoc1C | 6 | -28% | -10% | 2% | -1 | i
CCN1CCN(CCOc2ccc(Cl)cc2)CC1 | -14 | -8% | -1% | -9% | -3 | i
NS(=O)(=O)c1ccc(N/N=C/c2cn(-c3ccccc3)nc2-c2ccccc2)c([N+](=O)[O-])c1 | -13 | 6.3µM* | 5.6µM* | / | -12 | 11µM*
CCOc1cccc(CNCCO)c1OCc1ccc(Cl)cc1Cl | 0 | -86% | ? | -31% | 5 | ?
COc1ccccc1C1CN(Cc2cccc3nccnc23)Cc2ccccc2O1 (stereo unspecified) | / | / | / | / | / | i
COc1cc(C)ccc1OCCOCCN(C)Cc1ccccc1 | ? | 20µM* | 0% | -13% | -8 | i
COc1ccccc1/C=C/c1nc(C#N)c(N2CCN(C)CC2)o1 | / | -21% | -13% | -9% | -1 | ?
COc1ccc(N2CCN(CCNC(=O)Nc3ccc([N+](=O)[O-])cc3OC)CC2)cc1 | -26 | -12% | 0% | -26% | -20 | i
CCn1c2c(c(=N)c3c1CCC3)CCC2 | -16 | 12% | -5% | -23%[11.3 µM] | -5 | i
SMILES | DRD3 antagonist | HepG2 viability | TGFb inhibitor | ATXN2 expr inh | D3 ag | S2 tox
O=C(COC(=O)c1cc([N+](=O)[O-])ccc1N1CCOCC1)Nc1ccc(Cl)cn1 | -4 | -34% | ? | 7.1µM* | 1 | ?
Nn1cnnc1N/N=C/c1cc(Br)cc(Br)c1O | -90* | -39% | -33% | ? | -9 | i
CCCCN(CCCC)C(C(N)=O)c1ccc(OC)cc1 (stereo unspecified) | / | / | / | 7% | / | i
O=C(/C=C\c1ccccc1)NCC(=O)N/N=C/c1ccc(O)cc1O | -2 | -14% | -2% | 18µM* | -3 | i
O=C(N/N=C/c1cc(Br)cc(Br)c1O)c1ccncc1 | 5 | -30% | ? | ? | 7 | i
COc1cc2c(cc1OC)CN(Cc1ccccc1)CC2 | -24 | 2% | 2% | -1% | -27 | i
COc1ccc(S(=O)(=O)N2CCCCC2)cc1NC(=O)CSc1nnc(C2CC2)n1C | -12 | 13% | -3% | -3% | 0 | i
Cc1nc(NC(=O)c2ccco2)sc1C(=O)O | 1 | 5µM* | 1% | -9% | 5 | i
C=CC[C@@H](CC(=O)N(CCO)Cc1ccccc1)C(=O)NC[C@@H](OC(=O)[C@@H](CC=C)Cc1ccc(F)cc1)c1ccccc1 | 4 | -25% | ? | ? | -10 | ?
C=C1[C@H](CO)[C@@H](O)C[C@@H]1n1cnc2c(=O)[nH]c(N)nc21 | / | / | / | / | -11 | /
Cc1ccc(C(=O)Nc2nc(-c3ccccc3)c(-c3ccccc3)o2)cc1 | -85* | 4% | -15% | -39%[11.3 µM] | -21 | i
CCOC(=O)c1ccc(N2C(=O)C=CC2=O)cc1 | -82* | -106% | ? | ? | 4 | /
O=C(N/N=C/c1ccc(O)cc1O)c1ccncc1 | 29 | 21% | 14% | 22µM* | 42* | i
CC(C)CNS(=O)(=O)c1cc(C(=O)OCC(=O)N2CCOCC2)c(Cl)cc1Cl | -7 | -18% | -13% | 2% | 9 | i
Cc1cc(C)c(O)c(CN(C)Cc2cc(Cl)cc(Cl)c2O)c1 | 17 | -58% | ? | ? | 41* | i
CSc1ccc(NC(=O)C2(C)CCN2C(=O)c2ccccc2CCc2ccccc2)cc1 (stereo unspecified) | ? | 5% | 8% | -11% | -5 | i
CN1C(=O)CC(CC(=O)N2CCCCC2CCO)(c2cccc(F)c2)C1=O (stereo unspecified) | / | / | / | / | / | i
COc1ccccc1N1CCN(CC(O)COc2ccc(S(=O)(=O)N3CCOCC3)cc2)CC1 (stereo unspecified) | -81* | -11% | -21% | -18% | -31 | i
COc1ccc(NC(=O)NCCN2CCN(c3cccc(Cl)c3)CC2)cc1 | -58* | -33% | -13% | -20% | -10 | i
